Bioassay records (PubChem)
Rows were chosen to be rich in hits. Some 6% of all compounds tested hit in one or more screens of this group.
D3 ag – D3 dopamine receptor (human) agonism. AID 652048. 410,000 tested, 0.58% active. D3R DiscoveRx beta-arrestin cells, luminescence, 90 min. max activation, %. P35462; in the data active means max activation above about 30%; further: 0% is about no effect
Target sequence (P35462 whole entry, looked up): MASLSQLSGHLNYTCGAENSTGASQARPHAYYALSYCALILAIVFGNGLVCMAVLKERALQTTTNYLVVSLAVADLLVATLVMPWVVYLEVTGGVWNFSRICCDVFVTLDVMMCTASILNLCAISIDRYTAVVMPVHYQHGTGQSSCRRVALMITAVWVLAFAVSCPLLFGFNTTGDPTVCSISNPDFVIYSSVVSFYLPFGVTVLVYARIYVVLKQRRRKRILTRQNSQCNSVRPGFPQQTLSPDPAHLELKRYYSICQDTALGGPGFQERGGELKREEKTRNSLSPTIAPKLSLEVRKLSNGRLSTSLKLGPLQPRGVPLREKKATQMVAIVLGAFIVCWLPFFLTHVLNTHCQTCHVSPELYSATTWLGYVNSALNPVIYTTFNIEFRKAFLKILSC
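Cells at 1500/well, incubated overnight, then treated with pinned compounds (dopamine as control) for 90 min at 37 degrees C. DiscoveRx reagent added for 30 - 60 minutes at room temperature; luminescence read.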
D1 antagonist – human D1 dopamine receptor antagonism. activity change, negative = inhibition, % at 10 µM. 360,000 tested, 3.2% active. HEK293 TREx D1 cells, calcium flux, dopamine EC80; hits give low values. P21728; in the data active means activity change below about -30%; further: on the % scale 0 is the no-effect control and ±100 the full control effect
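Calcium flux readout: force-coupled, inducible Hek293 Trex D1 line, cells induced overnight at 30 C with tetracycline, dye-loaded 30–90 min at RT. Antagonism scored against EC80 dopamine challenge given 180 s after compound.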
BCR signal inh – chronic active BCR signaling inhibition | Potency, µM (series often up to 46.1 µM), without a hit: at the highest dose activity change, negative = inhibition, most hits filed as inhibitors | ABC-DLBCL IkBa-CBG/CBR reporter, luminescence ratio, 4 h | AID 493014 | 340,000 tested, 0.05% active; active means well fitted inhibition curve with a large enough effect in the signal ratio, with a control signal flat, not every such curve was filed as active; inconclusive means small, poorly fitted or top-dose-only effect, or effect the other way, or a change in a side signal; the % refers to the signal ratio;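 further: potency means the concentration at half of the fitted maximal effect; plate controls were basal doxycycline-induced cells for no effect and cells given 10 µM MG132 for full effect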
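Cell line TMD8 (human ABC DLBCL), stably expressing tet-inducible CBG68-IkBa fusion and CBR; IMDM/0.5% FBS; cpd up to 46 uM; dox induction, 4 h, 37C/5% CO2; dual luminescence; green/red ratio; MG132 control.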
D3 antag – antagonists of human D3 dopamine receptor | P35462 | D3R cells, DiscoveRx beta-arrestin luminescence, antagonist mode; hits give low values | max response, negative = inhibition, % | 360,000 tested, 2.5% active | AID 652054; in the data active means max response below about -50%; inconclusive means no clear call, values can overlap the other calls; further: on the % scale 0 is the no-effect control and ±100 the full control effect
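Cells plated overnight at 1500 cells/well, then exposed to library compounds with dopamine controls for 90 minutes at 37 degrees C. DiscoveRx reagent added for 30–60 minutes at room temperature; luminescence read, quantitative HTS format.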
D1 PAM – potentiators of human D1 dopamine receptor; AID 504651; HEK293 TREx D1 cells, calcium flux, dopamine EC20 potentiation; potentiation, % at 10 µM; 360,000 tested, 0.036% active; P21728; in the data active means potentiation above about 30%; further: 0% is about no effect
D1 agonist – human D1 receptor agonism. P21728. HEK293 T-REx D1 cells, calcium flux, agonist mode. activation, % at 2 µM. 360,000 tested, 1% active. AID 504660; in the data active means activation above about 30%; further: 0% is about no effect
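Tetracycline-induced HEK293 TREx D1 cells, force-coupled to calcium signalling, were dye-loaded with a no-wash calcium kit. Compound was pin-added after a 10 s baseline. Fluorescence was read kinetically at 1 cycle/s for 180 s, with calcium rises flagged as agonism.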
* = called active by the depositor; ? = inconclusive; . = no result given; ! = not active in a repeat.

SMILES	D3 ag	D1 antagonist	BCR signal inh	D3 antag	D1 PAM	D1 agonist
COc1ccccc1NC(=O)c1cc2c(=O)n(Cc3cccs3)ccc2nc1C	-6	-40*	.	.	-4	0
COc1ccc(CCN2C(=O)c3ccccc3C2c2nnnn2-c2c(C)cccc2C)cc1OC (configuration not stated)	-5	.	.	?	.	.
N#Cc1c(N)[nH]c2ccc(Sc3ccccc3)cc12	-8	.	.	-12	.	.
Cc1cn2c(=O)c(S(=O)(=O)NCc3ccc(F)cc3)c(C)nc2s1	-3	-8	.	.	-5	0
O=C(OCCN1CCCCC1)c1c[nH]c2ccccc12	0	-13	?	-57*	-2	6
COc1cc(/C=N/NC(=O)CNC(=O)c2ccco2)ccc1O	-5	-48*	7%	-14	-2	4
COc1ccc(-c2csc(C(O)c3ccccc3)n2)cn1 (configuration not stated)	-1	.	.	-16	.	.
COc1ccc(C(=O)C=CNNC(=O)c2ccc(Cl)cc2)cc1	-12	-5	?	-54*	-6	3
Nc1nc(-c2ccc(Cl)cc2)c(N=Nc2ccc(S(=O)(=O)N3CCOCC3)cc2)s1	0	-11	-1%	-54*	-2	0
COc1cccc(N2CCN(C(=O)c3ccc(N4C(=O)NC5CC4(C)Oc4ccccc45)cc3)CC2)c1 (configuration not stated)	1	8	-2%	-2	-9	1
COc1ccc2[nH]c3c(c2c1)CCN1C(=O)N([C@@H](C)C(=O)NCc2ccc(F)cc2)C(=O)[C@]31C	0	0	-15%	1	10	1
COc1cc(N2C(=O)C=CC2=O)ccc1N1C(=O)C=CC1=O	-30	.	.	-68*	.	.
Nc1ncnc(N)c1NC(=O)c1cc(Cl)c(OCc2ccccc2)c(Cl)c1	1	.	.	-12	.	.
Cc1ccccc1-n1nc2c(c1NC(=O)C1CC1)CS(=O)(=O)C2	-3	.	.	-3	.	.
COCCN1CCn2c(nc3cc(NC(C)=O)ccc32)C1	0	-1	?	20	-4	1
Cc1cccc(N(C(=O)C(F)(F)F)C(C(=O)NC2CCCCC2)c2cccs2)c1 (configuration not stated)	-1	.	?	-20	.	.
O=C(O)CN(CC(=O)O)CC1=CC2C(=CC1=O)Oc1cc(O)c(CN(CC(=O)O)CC(=O)O)cc1C21OC(=O)c2ccccc21 (configuration not stated)	2	.	.	.	.	.
CC(C)c1ccc(NC(=S)NC2CCN(Cc3ccccc3)CC2)cc1	-21	-27	?	?	-7	36*
Cc1ccc(-n2c(C)cc(/C=N/Nc3ccc([N+](=O)[O-])cn3)c2C)cc1	-5	-46*	?	-6	-11	6
COCC1CCCN(Cc2cn(-c3ccccc3F)nc2-c2cc(C)sc2C)C1 (configuration not stated)	-17	8	12%	-71*	1	2
c1ccc(CN2CCN(Cc3cn4cccnc4n3)CC2)cc1	-10	-9	10%	-14	-6	1
CCc1ccc(/C=C2/SC(=S)N(CCCC(=O)Nc3ccccc3C(=O)O)C2=O)cc1	13	-32*	-8%	14	-1	0
COc1cccc(-n2cc(CNCc3cn(C)nc3-c3ccccc3F)cn2)c1	67*	-9	?	7	-3	6
COc1ccc(NC2=NC3(CCCCC3)N=C(N)N2)cc1	0	-87*	8%	-13	-10	3
O=C1CCCCC1C(O)c1ccc(Cl)cc1 (configuration not stated)	.	-74*	4%	.	-12	1
SMILES	D3 ag	D1 antagonist	BCR signal inh	D3 antag	D1 PAM	D1 agonist
COC(=O)c1nnn(CC(=O)NC(=O)Nc2cccc(C)c2C)c1C(=O)OC	2	-5	-1%	23	2	50*!
O=C(CCN1CCOCC1)Nc1ccccc1	4	-14	-5%	12	6	2
Cc1ccc(Sc2ccc(NC(=O)CCl)cc2)c(C)c1	0	-73*	?	0	-7	16
CCN(CC)c1ccc(/C=C/C(=O)c2cccnc2)cc1	-1	-16	7%	-7	-2	4
COc1ccc(S(=O)(=O)Nc2ccc3c(c2)OCCO3)cc1Cl	-5	-32*	-3%	0	-8	18
CC(C)(C)OC(=O)N[C@@H](C(=O)OC(C)(C)C)c1ccccc1	-12	-35*	3%	-18	-6	-1
COc1cccc(-c2sc3ccc(OC)cc3c2C#CC(C)(C)O)c1	71*	.	?	-11	0	0
Oc1c(Br)cc(Br)cc1/C=N/c1nccs1	-23	-11	7%	-55*	-9	3
COc1ccc(NCC(=O)N/N=C(\C)c2cc3ccccc3o2)cc1	8	9	1%	0	0	1
COc1cc(C2C3CN(C)CC=C3C(C#N)=C(N)C2(C#N)C#N)ccc1OC(C)C (configuration not stated)	-10	-50*	1%	?	-16	4
Cc1cccc(C)c1NC(=O)C(NC=O)c1ccc(N(C)C)cc1 (configuration not stated)	1	-8	0%	32	-3	2
CCCCNC(=S)NCCN1CCCCC1	-3	-9	1%	-72*	-4	2
CCN(Cc1ccccc1)C(=O)Cn1c(=O)oc2cc(S(=O)(=O)N3CCCCCC3)ccc21	-18	-16	.	.	-2	6
CN1CCN(C(=O)c2ccccc2NS(=O)(=O)c2ccc(F)cc2)CC1	-23	9	1%	-63*	1	0
N#CCCN(Cc1ccccc1)C(C(=O)NC1CCCCC1)c1ccnc2ccccc12 (configuration not stated)	-2	.	.	2	.	.
